# Laboratory results: PubChem BioAssay AID1233 (SRMLSC, 2008)
# Results with a measured potency or affinity are listed apart. Activity calls are given as the source filed them.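 The calls were made as follows: active = a dose-response curve fit returns a half-maximal inhibitory concentration, extrapolated values included; inactive = the fit returns no such concentration.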
# Biological target: HMG-CoA reductase [Enterococcus faecalis] (UniProt Q9FD70)
# Assay: class II HMG-CoA reductase inhibition potency – biochemical, Enterococcus faecalis, confirmation (AID 1233)
# Details: purified E. faecalis HMGR, NADPH absorbance 340 nm kinetics; series mostly up to 100 µM
row,Structure (SMILES),outcome
1,CC(C)NC(=O)c1ccccc1NC(=O)C(C)Oc1ccccc1 (configuration not stated),inactive
2,Cc1cc(C)c2c(=O)[nH]c(SCC(=O)N(C)C)nc2n1,inactive
3,O=C(COC(=O)CNC(=O)c1ccccc1F)Nc1ccc2c(c1)OCCO2,inactive
4,O=C(NCc1cccs1)c1cc2c(s1)CS(=O)(=O)C2,inactive
5,CN(CCC#N)C(=O)COC(=O)c1ccc(Cl)c(S(=O)(=O)N(C)c2ccccc2)c1,inactive
6,CC(=O)c1ccc(N2CCN(C(=O)Cc3n[nH]c(=O)c4ccccc34)CC2)cc1,inactive
7,COc1oc(-c2ccc(Cl)cc2)nc1C(F)(F)F,inactive
8,CCOC(=O)C(C(=O)OCC)C1CCS(=O)(=O)C1 (configuration not stated),inactive
9,COC(=O)c1ccc(C(NC(=O)OCc2ccccc2)/C(C)=C/[C@@H](C)C(=O)NCc2ccc(-c3ccccc3)cc2)cc1 (some centres not stated),inactive
10,COc1cc(C2NC(=O)NC(c3ccccc3)=C2C(C)=O)cc(Cl)c1OCC(=O)O (configuration not stated),inactive
11,COC(=O)CC1COc2ccccc2N1C(=O)c1ccc(Br)cc1 (configuration not stated),inactive
12,Cn1c(=O)c(C(=O)CSc2ccccc2)c(N)n(Cc2ccccc2)c1=O,inactive
13,Cc1cccc(C)c1N1CCN(C(=O)N2CCCCC2)CC1,inactive
14,O=C(CSCc1ccc(Cl)cc1)NCC1CCCO1 (configuration not stated),inactive
15,CCOc1ccc(S(=O)(=O)N(C)CCO)cc1-c1nc2c(C(C)(C)C)nn(C)c2c(=O)[nH]1,inactive
16,COc1ccc(-c2cc(C(=O)Nc3c(C)nn(Cc4ccc(Cl)cc4)c3C)no2)cc1,inactive
17,N#Cc1c(/N=C/c2ccco2)sc2c1CCCCC2,inactive
18,O=[N+]([O-])/C(=C\Nc1ccccc1Cl)S(=O)(=O)c1ccccc1,inactive
19,O=C(NC(NC(=S)Nc1ccccc1C(=O)O)C(Cl)(Cl)Cl)c1ccccc1 (configuration not stated),inactive

row,Structure (SMILES),outcome
1,OCc1ccccc1CNCc1ccccc1,inactive
2,CCCOP(=O)(OCCC)c1nc(-c2ccccc2)oc1NCc1ccccc1,inactive
3,CC(=O)c1cccc(NC(=O)Nc2csc3c2CCCC3)c1,inactive
4,CCNC(=O)CSc1nc2cc([N+](=O)[O-])ccc2n1-c1cccc(C(F)(F)F)c1,inactive
5,CCCCC(c1nnnn1CCOC)N1CCN(CC)CC1 (configuration not stated),inactive
6,COc1ccc(C)cc1NC(=O)C(Sc1nnnn1C)c1ccccc1 (configuration not stated),inactive
7,COc1ccc(N2CCN(C(=O)C3CCC(Cn4c(=S)[nH]c5ccccc5c4=O)CC3)CC2)cc1 (configuration not stated),inactive
8,COC(=O)Cc1cc(=O)n2[nH]cnc2n1,inactive
9,COC(=O)C1C(c2ccc(N(C)C)cc2)C(C(=O)OC)S(=O)(=O)CS1(=O)=O (configuration not stated),inactive
10,O=C(O)CCC(=O)NC(c1ccccc1)c1ccccc1,inactive
11,CCCCCC(=O)Nc1ccc(Cc2ccncc2)cc1,inactive
12,COc1cc(Cn2c(=O)oc3ccc(C)cc32)ccc1OC(C)C,inactive
13,Cc1ccsc1C(=O)C1CCCN(Cc2cc(F)ccc2-n2cccn2)C1 (configuration not stated),inactive
14,Cc1ccc(C(=O)O)cc1S(=O)(=O)N1CCC(C(=O)O)CC1,inactive
15,CC(C)[C@H](NC(N)=O)C(=O)Nc1cccc(S(=O)(=O)N2CCOCC2)c1,inactive
16,CC1CCCN(C(=O)C2CCN(CC(C)c3ccccc3)CC2)C1 (configuration not stated),inactive
17,CC(C)CC(O)(CC(C)C)C(=O)NNc1ccccc1,inactive
18,O=C(CSc1nc2ccccc2n1CCc1ccccc1)N1CCOCC1,inactive
